Screens from PubChem.
CatB block = human cathepsin B inhibitors, primary screen, biochemical, fluorogenic substrate | P07858 | purified cathepsin B, fluorescence | inhibition, %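 (tested at 10 µM)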 | hit rate 0.1% among 63,000 | AID 453, 2006; in the data active = inhibition above about 21%
C1s block = complement C1s protease inhibitors, primary screen, biochemical, 10-compound mixtures; purified C1s, fluorogenic AMC substrate, pooled mixtures; mean inhibition % of two 10-compound mixtures (stronger effect = higher value), % at 5 µM (by protocol); hit rate 0.16% among 62,000; AID 538, 2006;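 active = inhibition above 20% in each of the two 10-compound mixture wells holding the compound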
CatB mix inh = cathepsin B inhibitors from pooled compounds, primary screen, biochemical, compound mixtures, AMC fluorescence | AID 488, 2006 | hit rate 0.06% among 62,000 | inhibition, %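 (ten-compound pools at 5 µM per compound and 50 µM total)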 | Purified cathepsin B, AMC dipeptide fluorescence; in the data active = inhibition above about 22%, passing the limit was not always enough; inconclusive = no clear call, values can overlap the other calls
CatS block = inhibitors of human cathepsin S, biochemical, compound mixtures; P25774; recombinant cathepsin S, AMC dipeptide fluorescence, pooled mixtures; inhibition, %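 (tested at 5 µM per compound within 10-compound mixtures)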; hit rate 0.06% among 62,000; in the data active = inhibition above about 32%, passing the limit was not always enough; inconclusive = no clear call, values can overlap the other calls
Target sequence (P25774 115-331 limits assumed): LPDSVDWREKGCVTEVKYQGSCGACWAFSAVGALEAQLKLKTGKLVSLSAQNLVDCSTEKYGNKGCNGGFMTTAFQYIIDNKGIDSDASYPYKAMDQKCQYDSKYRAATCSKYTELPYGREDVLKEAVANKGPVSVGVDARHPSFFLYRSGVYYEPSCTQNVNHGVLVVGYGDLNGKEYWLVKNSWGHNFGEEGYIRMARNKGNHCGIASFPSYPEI
CatL inh = inhibitors of human cathepsin L, biochemical | Procathepsin L (Homo sapiens), P07711 | inhibition, %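 (tested at 10 µM)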 | purified cathepsin L, fluorogenic substrate, fluorescence | hit rate 0.17% among 58,000; in the data active = inhibition above about 45%
Target sequence (P07711 114-288 limits assumed): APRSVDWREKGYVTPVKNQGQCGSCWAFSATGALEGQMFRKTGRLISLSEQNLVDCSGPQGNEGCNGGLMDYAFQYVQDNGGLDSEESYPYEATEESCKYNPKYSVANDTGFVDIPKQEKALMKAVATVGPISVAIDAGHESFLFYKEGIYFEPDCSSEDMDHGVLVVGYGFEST
Target sequence (P07711 292-333 limits assumed): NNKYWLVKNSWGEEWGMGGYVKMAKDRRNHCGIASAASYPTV
Cathepsin G inh = human cathepsin G inhibitors, primary screen, biochemical, pooled compound mixtures, AMC fluorescence; purified enzyme, AMC-tetrapeptide fluorescence; inhibition, % at 5 µM (by protocol); hit rate 0.2% among 62,000; AID 581, 2007;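 active = inhibition above 20% in each of the two mixture wells holding the compound; inactive = inhibition of 20% or less in either well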
A number is an active result; 0 = inactive; ? = inconclusive; - = no result given. Sampled rows, rich in hits. Any-hit rate of the full collection: about 0.58%.

SMILES	CatB block	C1s block	CatB mix inh	CatS block	CatL inh	Cathepsin G inh
CC(C)(C)n1nc2c(c1NC(=O)c1cccc(C(F)(F)F)c1)CS(=O)C2 (centres undefined)	0	0	0	0	-	0
COCCn1c(SCc2c(F)cccc2Cl)nc2c1c(=O)[nH]c(=O)n2C	0	0	0	0	0	0
COc1ccc(S(=O)(=O)N2CCCN(CC(=O)Nc3ccc4c(c3)OCO4)CC2)cc1	0	0	0	0	0	0
CCOc1ccccc1NC(=O)CCC(=O)O	0	0	0	0	0	0
COc1ccc(C(=O)n2nc(C)cc2C)cc1Br	0	0	0	0	0	0
O=C(C1CCN(c2nnc(N3CCCC3=O)s2)CC1)N1CCN(Cc2ccc3c(c2)OCO3)CC1	0	0	0	0	47	0
Cc1cc(C)c2c(CC(=O)NCc3ccco3)coc2c1	0	21	0	0	0	0
CCOC(=O)CN1C(=O)C(O)(CC(=O)c2cccc(OC)c2)c2ccccc21 (centres undefined)	0	0	0	0	0	0
N#Cc1ccc(N2CCN(C(=O)c3cccc(F)c3)CC2)c(F)c1	0	0	0	0	0	0
COC(=O)c1ccc2c(c1)NC(=O)C(N1CCCCC1)S2 (centres undefined)	0	0	0	0	0	0
Cc1ccc(S(=O)(=O)N2CCCC2C(=O)NC2CCCCC2)cc1 (centres undefined)	0	0	0	0	0	0
CC1CCN(S(=O)(=O)c2cccc(C(=O)Nc3ccccn3)c2)CC1	0	0	0	0	0	0
COc1ccc(-c2nnc(NC(=O)c3ccc(S(=O)(=O)N4COCC4(C)C)cc3)o2)cc1	0	0	0	0	0	0
CC1(C)COCN1S(=O)(=O)c1ccc(C(=O)Nc2nnc(-c3ccc(Cl)s3)o2)cc1	0	23.1	0	0	0	0
O=S(=O)(c1ccccc1F)N(Cc1ccco1)Cc1nnc(-c2ccccc2Br)o1	0	0	0	0	47	0
O=C(NCc1ccco1)C(Cc1ccccc1)N1C(=O)C2C3C=CC(C3)C2C1=O (centres undefined)	0	0	0	0	54.3	0
CCn1c(C)nc2cc(C(=O)n3cc(C(=O)c4cc(F)ccc4O)cn3)ccc21	0	25	0	0	0	0
CC(C)C(O)P(=O)(OCc1ccccc1)c1ccc(N(C)C)cc1 (centres undefined)	0	0	0	0	0	0
CCc1nc2ccccc2c(=O)n1CCCCn1c(CC)nc2ccccc2c1=O	0	0	0	0	0	0
Cc1nnc(Sc2nc3c(c(=O)[nH]c(=O)n3C)n2Cc2ccccc2Cl)s1	0	0	0	0	0	0
O=P(O)(CN1CCCCC1)C1CCCCC1O (centres undefined)	0	0	0	0	-	0
CNc1nn(-c2cccc(Cl)c2)nc1N	0	0	0	0	0	0
Cc1ccc(OCC(=O)Nc2ccc(N3CCOCC3)cc2)cc1	0	60	0	0	0	0
COc1ccccc1-c1cc(C(=O)NC(C)c2ccccc2)no1 (centres undefined)	0	0	0	0	0	33
O=C(CCn1c(=O)oc2ccccc21)NCCN1CCOCC1	0	0	0	0	0	0
SMILES	CatB block	C1s block	CatB mix inh	CatS block	CatL inh	Cathepsin G inh
CCC(=O)Nc1ccc(C(=O)Nc2ccc3c(c2)OCO3)cc1	0	21	0	0	0	0
CCCOc1ccc(N2C(=O)CC(N3CCN(c4ccccc4OC)CC3)C2=O)cc1 (centres undefined)	0	0	0	0	-	0
COc1cc(Cn2c(-c3nonc3N)nc3ccccc32)ccc1C	49.5	0	0	0	0	0
O=C(NCCC1=CCCCC1)C1CCN(c2nnc(-n3cccc3)s2)CC1	0	0	0	0	-	0
COc1cccc(NC(=O)CCP(C)(=O)O)c1	0	63	0	0	0	0
Cn1c(=O)c2cc(NC(=O)c3ccccc3Cl)c(=O)oc2n(C)c1=O	0	0	0	0	-	20
COc1ccc(C(=O)n2ccc(C)n2)cc1Br	0	0	0	0	-	21
CCCNC(=O)c1noc2c1CCc1ccccc1-2	0	0	0	0	-	61
CCOC(=O)N1CCC(NC(=O)C2CCCCN2S(=O)(=O)c2ccc(F)cc2)CC1 (centres undefined)	0	0	0	0	104	0
O=C(Cc1cccs1)N(c1ccccc1)C1C=CS(=O)(=O)C1 (centres undefined)	0	0	0	0	0	0
O=C(Nc1nccs1)c1cccc(S(=O)(=O)N2CCOCC2)c1	0	0	0	0	0	0
Cc1ccc(-c2cc(C(=O)NCc3ccccn3)no2)cc1	0	65.3	0	0	0	0
O=C(NCc1cccs1)C1CCC(=O)N1C1CCCCC1 (centres undefined)	0	0	0	0	0	0
Nc1nonc1-c1nc2ccccc2n1Cc1ccc(Cl)cc1	0	0	0	0	0	0
O=C(c1ccc2c(c1)OCO2)n1nnc2ccccc21	0	86	0	0	0	89
Cn1c(C(=O)NCCCN2CCOCC2)cc2c(=O)n(C)c3ccccc3c21	0	0	0	47	0	0
O=C(NCCc1ccccc1)c1noc2c1CCc1ccccc1-2	0	26	0	0	0	101
Cc1ccc(Cl)cc1N1CCN(C(=O)C2CCN(c3nnc(-n4cccc4)s3)CC2)CC1	0	0	0	0	0	0
O=C(CC(c1ccccc1)c1ccco1)N1CCOCC1 (centres undefined)	0	0	0	59.4	0	0
CCOC(=O)c1sc(=S)n(-c2cc(F)ccc2F)c1N	0	0	0	0	104	0
CCOc1ccc(N2C(=O)CC(N3CCN(c4ccccc4F)CC3)C2=O)cc1 (centres undefined)	0	24	0	0	0	0
COc1ccc(C(=O)Nc2cccc(C)c2)cc1	0	0	0	0	-	0
O=C(NCCN1CCOCC1)c1ccc(-c2ccccc2)cc1	0	0	0	0	0	0
COc1ccc(C(=O)n2nnc3ccccc32)cc1Br	0	67	0	0	0	0
CC(=O)Nc1c(C(=O)C2CC2)oc2ccccc12	0	0	0	0	0	0
SMILES	CatB block	C1s block	CatB mix inh	CatS block	CatL inh	Cathepsin G inh
CCCc1[nH]nc2c1C1(C(=O)N(C(C)C)c3ccccc31)C(C#N)=C(N)O2 (centres undefined)	0	0	0	0	0	0
O=C(CN1CCCN(S(=O)(=O)c2ccc(Br)cc2)CC1)Nc1ccc2c(c1)OCO2	0	0	0	0	51	0
CC(=O)c1c(OC(=O)c2ccco2)c2ccccc2n1C	0	41	0	0	0	0
Cn1c(C(=O)NCCCN2CCN(c3ccccc3F)CC2)cc2c(=O)n(C)c3ccccc3c21	0	0	0	0	0	0
O=C(CC1SC(N2CCCCC2)=NC1=O)Nc1cccc(C(=O)O)c1 (centres undefined)	0	0	0	0	0	0
CC1CCN(Cc2ccc(NC(=O)C3CCN(c4nnc(-n5cccc5)s4)CC3)cc2)CC1	0	0	0	-	67	0
CCOC(=O)c1c(NC(=O)COC(=O)c2c(C)noc2C)sc2c1CCC2	0	0	0	0	0	0
O=C(C1CCN(c2nnc(-n3cccc3)s2)CC1)N1CCN(Cc2ccc3c(c2)OCO3)CC1	0	0	0	0	53	0
Nc1nonc1-c1nc2ccccc2n1CC(=O)N1CCN(c2ccc(F)cc2)CC1	36.9	0	0	0	-	0
